Data on 2 molecules can be found in PubChem BioAssay AID2265 (National Center for Advancing Translational Sciences (NCATS), 2010).

Some of the results follow. Records with an inconclusive call do not appear. Activity calls are given as the source filed them. Calls come from the whole dose curve; as a rule, active = well fitted inhibition curve with a large enough effect; inconclusive = small, poorly fitted or top-dose-only effect; inactive = flat fitted curve, though single readings scatter.

This assay addresses Luciferin 4-monooxygenase (Photuris pensylvanica) (UniProt Q27757). Briefly: Secondary assay for Inhibitors of Human Pyruvate Kinase M2 isoform: FLuc Counterscreen. Particulars: Kinase-Glo firefly luciferase, luminescence, 8 min; series mostly up to 57.5 µM. On the procedure: NIH Chemical Genomics Center [NCGC] Matthew G. Vander Heiden, M.D., Ph.D. [Harvard Medical School, 77 Avenue Louis Pasteur, Boston, MA 02115] MLPCN Grant: 1 R03 MH085679-01 NCGC Assay Overview: Luciferase (Kinase-Glo, Promega Corporation) was assayed for its ability to generate light using ATP and luciferin as substrates. The ATP concentration in the assay (10 uM) was within the linear range of enzyme activity for the assay conditions used. This assay was used as an counter screen for human pyruvate kinase M2 isoform.
NCGC Assay Protocol Summary: Four uL of substrate mix (final concentration, 50 mM imidazole pH 7.2, 50 mM KCl, 7 mM MgCl2, 10 uM ATP, 0.01% Tween 20, 0.05% BSA) was dispensed into white 1536 well plates. Twenty-three nL of compound was delivered by a pin tool and 2 uL of luciferase detection mix (Kinase-Glo, Promega)) was added. Following 8-minute incubation at ambient temperature, luminescence was measured by a ViewLux (Perkin Elmer) at 5 seconds exposure/plate.
As to `Cc1ccc(Nc2c(-c3ccc(C)s3)nc3ccccn23)cc1`, the outcome was inactive.

As to `Cc1ccc(-c2nc3ccccn3c2Nc2ccc(F)cc2)o1`, the call was inactive.
